This passage reports activity change results from PubChem BioAssay AID743279 (National Center for Advancing Translational Sciences (NCATS), 2014).

Out of some 360,000 compounds screened, about 17,000 (4.7%) were called active. Roughly 5% stayed inconclusive and do not appear here. This is one part of a sample in which actives are shown more often than they occur. Cut-off read from the data, not from the text of the source: active = activity change below about -50%; inconclusive = mostly about -30% to -49%; inactive = weaker than that.
% is set by controls: 0 for no effect and ±100 for the full control effect.

This experiment in a line: qHTS for Inhibitors of Inflammasome Signaling: IL-1-beta AlphaLISA Primary Screen. Particulars: THP-1 LPS/ATP IL-1B secretion, 16 h; at 57.5 µM, active compounds read low. In a few lines: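 Secreted IL-1B measured by AlphaLISA bead assay after 16 h compound exposure of THP-1 cells; compounds (final up to 57.5 uM) added 1 h before LPS (250 ng/mL) and ATP (1.25 mM) stimulation; lower signal means less secretion.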
Take `CCN(C(=O)CSc1ncn[nH]1)c1cccc2ccccc12`: the activity change was 19.5% (inactive).

For `CC(=O)/C(=N\Nc1ccc(Cl)cc1Cl)Sc1cccc2cccnc12`, the activity change was -103% (active).

For the compound `c1ccc2c(CCN3CCNC[C@H]3Cc3cccc4ccccc34)cccc2c1`, the activity change is -12.9% (inactive).

As for `OC(CNCCc1ccc(Cl)cc1Cl)COc1ccccc1` (centres undefined), the activity change was -91.8% (active).

On to `COc1ccc(OC)c(NC(=O)N[C@H](Cc2ccccc2)C(=O)NN)c1`, for which the activity change is -13.5% (inactive).

In the case of `CNC(=O)c1ccsc1NC(=O)c1ccc(S(=O)(=O)N2CCc3ccccc32)cc1`, the activity change was -11.5% (inactive).

Take `CCCC1C(c2ccccc2)C(C#N)(C#N)C2(C#N)CC1(N)NC2=O` (centres undefined): the activity change was 3.18% (inactive).

For the compound `CN(CC(=O)O)C(=O)c1ccccc1`, the activity change was 19.1% (inactive).

As for `OCCCNc1nccc(-c2cc(Nc3cccc(Cl)c3)ncn2)n1`, the activity change was -1.28% (inactive).

For `CCOP(=O)(OCC)C(Cc1ccccc1)N=C(c1ccccc1)c1ccccc1` (centres undefined), the activity change was -2.56% (inactive).

`Cc1ccnc(NS(=O)(=O)c2ccc(NC(=O)c3oc4ccc(F)cc4c3C)cc2)n1`: the activity change was 4.03% (inactive).

Turning to `COCCn1cnc2c1c(=O)n(Cc1ccc(Br)cc1)c(=O)n2Cc1ccccc1`, the activity change is -61.2% (active).

As for `CCOC(=O)C1=C(CSc2nnnn2C)N(C)C(=O)NC1c1ccccc1` (centres undefined), the activity change is 25.6% (inactive).

For `O=C(OC12CC3CC(CC(C3)C1)C2)c1ccc(NCc2cc(O)ccc2O)cc1`, the activity change was -102% (active).

On to `OCCC1CN(Cc2ccc3nsnc3c2)CCN1C1CCCCC1` (centres undefined), for which the activity change is 36.7% (inactive).

For `C=CCc1cc(S(=O)(=O)c2ccc(O)c(CC=C)c2)ccc1O`, the activity change was 8.87% (inactive).

Take `Cc1nc(Nc2ccccc2C)c2cnn(C)c2n1`: the activity change was 5.45% (inactive).

For the compound `c1ccc(CNc2ncnc3[nH]ncc23)cc1`, the activity change was 31.4% (inactive).

In the case of `COC(=O)c1cc(NC(=O)Cc2ccccc2[N+](=O)[O-])ccc1Cl`, the activity change was 11.8% (inactive).

For `CCC1CCCCN1C(=O)CSc1nc(C)cc(C)n1` (centres undefined), the activity change is -6.03% (inactive).

As to `CC(C)(C)OC(=O)CNC(=O)c1[nH]cnc1C(=O)N[C@@H](Cc1ccccc1)C(=O)OCc1ccccc1`, the activity change was 52.8% (inactive).

`COc1ccccc1C(=O)NC(CCSC)C(=O)N1CCN(C(C)=O)CC1` (centres undefined): the activity change was -2.96% (inactive).

Take `O=C(NCC1CCN(Cc2ccccc2Cl)CC1)Nc1cccc(Cl)c1`: the activity change is -75% (active).

On to `CCN1CN(Cc2ccccc2)CNC1=S`, for which the activity change was 0.299% (inactive).

Regarding `O=[N+]([O-])c1ccc(N2CCOCC2)cc1`, the activity change is -12% (inactive).

On to `Cc1ccc(-c2csc(NCCc3nc4cc(Cl)c(Cl)cc4n3CCOCCO)n2)cc1`, for which the activity change was -12.6% (inactive).

On to `COc1ccc(/C=C/C(=O)OCC(=O)Nc2cccc(Oc3ccccc3)c2)c(OC)c1`, for which the activity change is -2.25% (inactive).

In the case of `CSc1ncc(Cl)c(C(=O)Nc2cc(C)ccc2C)n1`, the activity change is 25.6% (inactive).

Regarding `NS(=O)(=O)c1ccc(NC(=S)Nc2ccc(Br)c(Cl)c2)cc1`, the activity change was -89% (active).
